# Most compounds without a hit are left out; they make up all but 3.5% or so of the library.
# GPR151 ag = activators of human GPR151, primary screen, cell-based, PathHunter beta-arrestin, luminescence. G-protein coupled receptor 151 (Homo sapiens), Q8TDV0. PathHunter beta-arrestin GPR151 cells. activation, % at 11.2 µM. actives 1% (n = 650,000). AID 1508602, 2020; in the data active means activation above about 4.9%;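 further: 0% = median of compound wells and 100% = cells with positive control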
# MITF primary = MITF inhibitors, primary screen, biochemical, AlphaScreen, human; Microphthalmia-associated transcription factor (Homo sapiens), O75030; AlphaScreen MITF homodimerization, bead proximity signal; inhibition, % at 2.6 µM; actives 0.91% (n = 650,000); AID 1259374, 2018; in the data active means inhibition above about 50%;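 further: 0% = vehicle wells with protein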
# TEAD-YAP inh = TEAD-YAP interaction inhibition, primary screen, TEAD-YAP interaction inhibitor project, luminescence, HEK-TIYL cells | TEAD-Gal4/YAP UAS-luciferase luminescence | inhibition, % at 9.12 µM | actives 1.4% (n = 640,000) | AID 1259422, 2018; in the data active means inhibition above about 32%;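 further: 0% = median of test compound wells and 100% = reference inhibitor wells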
# FBW7 act = FBW7 E3 ligase activators, primary screen, biochemical, AlphaScreen, human; F-box/WD repeat-containing protein 7 (Homo sapiens), Q969H0; AlphaScreen FBW7–phospho-cyclin E peptide binding, activator screen; normalized activity (activation), % at 26.1 µM; actives 0.13% (n = 650,000); AID 1259310, 2017; in the data active means normalized activity above about 1.9%;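 further: purified mutant Fbw7 with reduced substrate affinity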
# GPR151 conf act = GPR151 activators, triplicate retest, confirmation, cell-based, PathHunter beta-arrestin, luminescence. shares compounds with GPR151 ag. GPR151 PathHunter beta-arrestin cells, 90 min; % of EA-reagent control over plate median. activation, % at 11.2 µM. 6,700 tested, under 10 active;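 active means mean percent activation across replicates above the confirmation screen cutoff of 4.91%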
# GPR119 counter = GPR119 activators in beta-arrestin cells, counter-screen for GPR151 activator project, cell-based, PathHunter beta-arrestin, luminescence, triplicate; 90 min; 0 = compound-well median, 100 = enzyme-acceptor control; shares compounds with GPR151 ag; activation, % at 11.2 µM; actives 0.3% (n = 6,700); AID 1508611, 2020;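 active means mean percent activation in the counterscreen above 29.09%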;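 further: counterscreen on off-target GPR119 to flag nonselective hits from the GPR151 activator screen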
# Target sequence (Q8TDV5 whole entry, looked up): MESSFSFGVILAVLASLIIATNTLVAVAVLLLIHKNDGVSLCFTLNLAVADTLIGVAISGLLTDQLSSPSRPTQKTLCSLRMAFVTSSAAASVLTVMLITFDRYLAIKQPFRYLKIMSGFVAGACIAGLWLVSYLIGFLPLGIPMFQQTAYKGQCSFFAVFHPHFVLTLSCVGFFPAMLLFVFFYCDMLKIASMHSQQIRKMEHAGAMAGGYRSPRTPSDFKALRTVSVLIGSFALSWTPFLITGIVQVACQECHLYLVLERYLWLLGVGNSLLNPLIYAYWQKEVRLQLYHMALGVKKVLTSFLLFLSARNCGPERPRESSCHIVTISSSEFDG
# Active calls of the source: *; / = not tested or not shown; ! = not confirmed by another sample.
SMILES,GPR151 ag,MITF primary,TEAD-YAP inh,FBW7 act,GPR151 conf act,GPR119 counter
CC(C)CCNC(=O)C(Cc1ccccc1)NS(=O)(=O)c1ccc(F)cc1 (stereo not drawn),4.9*,9.4,6.0,0.0,-0.9,-5.9
FC(F)(F)c1cc2[nH]c(C3COc4ccccc4O3)nc2cc1-c1ccncc1 (stereo not drawn),8.0*,-4.6,-15.3,0.0,0.3,-1.1
O=C(Nc1cccc(C(F)(F)F)c1)C1C2CC3OC(=O)C1C3C2 (stereo not drawn),6.3*,0.9,-2.0,0.1,0.8,15.1
O=C(c1cccc(S(=O)(=O)N2CCCC2)c1)c1nnc(-c2ccncc2)o1,8.2*,4.5,-0.8,0.0,0.0,5.5
CCc1ccccc1NC(=O)CN(Cc1ccccc1)S(=O)(=O)c1ccc(Br)cc1,6.6*,1.1,1.4,0.5,0.9,6.6
CC(=O)Nc1nnc(SCc2cc(=O)c(OC(=O)c3ccccc3[N+](=O)[O-])co2)s1,6.4*,12.4,6.4,-0.1,0.3,0.5
OCCN1CCN(C2CCN(Cc3cccc4ccccc34)CC2)CC1,7.6*,9.3,3.6,-0.2,0.7,9.8
CC(C)C(=O)N(CC(=O)Nc1sc2c(c1C(N)=O)CCCC2)Cc1ccccc1,7.1*,-1.9,5.6,-0.1,0.3,7.2
C=C(C)CN(CC)Cc1nc(-c2ccccn2)no1,14.4*,6.3,1.9,0.0,0.1,0.2
Cc1cccc(NC(=O)CN(c2ccc(Br)c(C)c2)S(C)(=O)=O)c1,10.1*,11.3,2.5,0.2,0.2,-4.4
CCN1CCCC1CNC(=O)Cn1ncc2c1-c1ccccc1OC2 (stereo not drawn),-1.6,-2.1,5.0,-0.2,/,/
COCCCNc1nc2c(S(=O)(=O)c3ccccc3)nnn2c2ccccc12,-0.7,5.8,-1.5,0.0,/,/
c1ccc(-c2nnc(-c3ccccc3)o2)cc1,-7.4,2.1,-34.4,-0.1,/,/
CCN1C(=O)[C@H]2[C@H]3[C@H](O)[C@H](O)C/C(=N\NC(=O)OCc4ccccc4)[C@@H]3CC[C@H]2C1=O,5.0*,8.8,/,-0.1,0.4,8.4
CCOC(=O)C(NS(=O)(=O)c1ccc([N+](=O)[O-])cc1)C(C)C (stereo not drawn),0.4,3.0,5.6,0.0,/,/
COc1cc(Nc2nc(NCc3cccc(C(F)(F)F)c3)c3ncn(CCN4CCCC4=O)c3n2)cc(OC)c1OC,5.3*,5.4,1.9,0.4,-0.2,-10.4
COc1ccc(CNC(=O)c2cnn3c2NC(c2ccc(OC)cc2)CC3C(F)(F)F)cc1 (stereo not drawn),0.0,1.6,-0.3,-0.2,/,/
O=C(Cn1nnnc1CN1CCCCCC1)N1CCOCC1,-0.6,13.9,5.0,0.1,/,/
CCOc1cc(CN2CCN(C(=O)c3cccc(Cl)c3)CC2)ccc1OC,-0.4,20.8,2.4,-0.1,/,/
CCCn1c(-c2nc(OC)cc(OC)n2)n[nH]c1=S,7.0*,-11.2,1.3,-0.2,-1.3,-5.6
COc1ccc(-c2noc(CCC(=O)Nc3ccc(C)c(C)c3)n2)cc1,5.2*,8.0,-1.7,0.0,1.9,7.0
Clc1ccc(CSc2ncnc3nc[nH]c23)cc1,6.6*,10.2,-4.0,0.2,-0.4,-4.6
Oc1oc(-c2ccccc2Br)nc1C=Nc1ccccc1Cl,5.0*,-6.9,3.2,-0.1,0.1,2.9
Cc1noc(C)c1S(=O)(=O)N1CCCC(c2[nH]ncc2-c2ccccc2)C1 (stereo not drawn),0.8,-2.3,-3.1,-0.1,/,/
O=C1CSC(c2ccc(Cl)cc2)N1Cc1cn2ccccc2n1 (stereo not drawn),5.0*,-7.7,4.5,0.1,-0.5,-2.3
SMILES,GPR151 ag,MITF primary,TEAD-YAP inh,FBW7 act,GPR151 conf act,GPR119 counter
COc1ccc(C(=O)Nc2cc(=O)n(C)c(=O)n2C)cc1,3.8,2.3,-4.1,-0.3,/,/
COc1ccc(/C(N)=N/OC(=O)c2cc(Cl)ccc2OC)cc1,6.8*,7.2,7.0,0.0,0.2,-1.2
CC1CC(C)CN(C(=O)c2cnc3scc(-c4ccc(Cl)s4)n3c2=O)C1 (stereo not drawn),3.3,5.8,4.0,0.3,/,/
COC(=O)C1=C(C)NC(=O)/C1=C\c1ccc(OCC(=O)Nc2ccccc2)cc1,-0.6,14.4,-1.8,0.6,/,/
CN(C(=O)CCl)c1nc(-c2ccc(F)cc2)cs1,6.1*,-3.9,-2.2,-0.1,-0.1,2.1
COc1ccc(NC(=O)C(=O)NNC(=O)c2cccc(OC)c2)cc1,6.1*,-6.1,-3.3,-0.1,-0.2,3.6
CCOC(=O)C1CCCN(C(=O)/C(C)=C\c2ccccc2)C1 (stereo not drawn),5.3*,2.1,-1.5,0.3,-0.5,-7.0
CC(=O)Nc1nc2ccc(S(=O)(=O)N3CCCCC3)cc2s1,-2.4,-19.4,-6.5,0.1,/,/
CCCNc1nc(Nc2ccncn2)nc2c1ncn2C1CCCCC1,4.9*,9.7,-47.5,0.2,0.0,13.0
COc1ccc(C(=O)COc2ccccc2)c(OC)c1,-0.6,-2.6,-23.4,-0.1,/,/
CCOc1ccc(C(=O)NC(C)(C)C)cc1Cl,6.9*,1.0,9.8,0.2,-0.6,-13.4
NS(=O)(=O)c1ccc(CCNC(=O)C(=O)Nc2ccccc2F)cc1,7.1*,-5.3,-1.9,0.2,-0.7,-7.3
Cc1cc(Oc2nc3ccccn3c(=O)c2/C=C(\C#N)C(=O)N2CCCCC2)ccc1Cl,4.6,0.9,10.0,0.3,/,/
CCOC(=O)c1cc2c(=O)n3ccccc3nc2n(CC2CCCO2)c1=NC(=O)c1cccc(Cl)c1 (stereo not drawn),0.5,0.5,-0.6,0.1,/,/
CCN1C(=O)Cc2cc(NC(=O)c3ccc(C(C)(C)C)cc3)ccc21,5.2*,11.8,4.0,0.1,1.0,2.8
COc1ccc(-c2nnc3sc(NC(=O)c4cccs4)nn23)cc1OC,-1.3,-10.9,-1.0,0.0,/,/
CC(=O)Nc1cnn(-c2ccc(C(=O)NCCOc3nonc3C)cc2)c1,2.3,-2.6,3.5,-0.1,/,/
CCOC(=O)CCN1C(=O)[C@H]2[C@H]3[C@H](O)[C@H](O)C/C(=N\NC(=O)OCc4ccccc4)[C@@H]3CC[C@H]2C1=O,0.5,10.9,/,0.0,/,/
COc1ccc(C(C)=O)cc1CSc1nc2ccccc2c(=O)n1CCc1ccccc1,-1.1,16.8,-5.5,0.3,/,/
O=[N+]([O-])c1c(N2CCCCC2)c([N+](=O)[O-])c2nsnc2c1N1CCCCC1,5.6*,12.9,2.6,-0.1,-1.4,-10.4
Cc1nc(C)n(-c2ccc(Nc3nccc(-c4cc(F)cc(-c5cnn(C)c5)c4)n3)cc2)n1,-0.9,9.4,-1.1,0.2,/,/
CCOC(=O)c1[nH]c(C)c(CNc2cccc(F)c2)c1C,1.0,-12.2,2.6,0.1,/,/
Cn1ccnc1C(NC(=O)N1CCOCC1)c1ccccc1 (stereo not drawn),-0.6,5.2,-0.9,-0.1,/,/
C[C@H]1CC[C@@H](C(C)(C)O)CC2=C1CC[C@@H]2C,0.4,-0.4,7.4,0.2,/,/

# Assay outcomes deposited in PubChem BioAssay by The Scripps Research Institute Molecular Screening Center.
